# Laboratory results taken from paper PMC11062922 (Nature Chemical Biology, 2023).
# Assays:
# Design in all cases: species or system human, MV4-11 + K-562 + COLO205 + SK-N-BE2 + OVCAR-8
# ACVR2B = details: read-out: apparent Kd; compound concentrations:100 nM and 1000 nM (sheet 'Samples'); n = 1
# MAP3K1 = details: read-out: apparent Kd; compound concentrations:100 nM and 1000 nM (sheet 'Samples'); n = 1
# SLK = details: read-out: apparent Kd; compound concentrations:100 nM and 1000 nM (sheet 'Samples'); n = 1
# STK10 = details: read-out: apparent Kd; compound concentrations:100 nM and 1000 nM (sheet 'Samples'); n = 1
# ADCK1 = details: read-out: apparent Kd; compound concentrations: 100 nM and 1000 nM (sheet 'Samples'), CATDS: 1.95230654661257E-2; n = 1
# AKT1 = details: read-out: apparent Kd; compound concentrations: 100 nM and 1000 nM (sheet 'Samples'), CATDS: 2.9179929134034902E-2; n = 1
# AKT2 = details: read-out: apparent Kd; compound concentrations: 100 nM and 1000 nM (sheet 'Samples'), CATDS: 2.7091450445171202E-2; n = 1
# CDC42BPA = details: read-out: apparent Kd; compound concentrations: 100 nM and 1000 nM (sheet 'Samples'), CATDS: 1.9780691565578001E-2; n = 1
# CDC42BPB = details: read-out: apparent Kd; compound concentrations: 100 nM and 1000 nM (sheet 'Samples'), CATDS: 1.71408665149138E-2; n = 1
# CDK17 = details: read-out: apparent Kd; compound concentrations: 100 nM and 1000 nM (sheet 'Samples'), CATDS: 1.7217162863952602E-2; n = 1
# CIT = details: read-out: apparent Kd; compound concentrations: 100 nM and 1000 nM (sheet 'Samples'), CATDS: 2.24347173261998E-2; n = 1
# GSK3A = details: read-out: apparent Kd; compound concentrations: 100 nM and 1000 nM (sheet 'Samples'), CATDS: 4.2719516683869502E-2; n = 1
# GSK3B = details: read-out: apparent Kd; compound concentrations: 100 nM and 1000 nM (sheet 'Samples'), CATDS: 3.83672032367414E-2; n = 1
# IKBKE = details: read-out: apparent Kd; compound concentrations: 100 nM and 1000 nM (sheet 'Samples'), CATDS: 1.7325644717854999E-2; n = 1
# IRAK3 = details: read-out: apparent Kd; compound concentrations: 100 nM and 1000 nM (sheet 'Samples'), CATDS: 2.0418472541538401E-2; n = 1
# JAK2 = details: read-out: apparent Kd; compound concentrations: 100 nM and 1000 nM (sheet 'Samples'), CATDS: 0.192481748469752; n = 1
# LATS1 = details: read-out: apparent Kd; compound concentrations: 100 nM and 1000 nM (sheet 'Samples'), CATDS: 3.9734792534973799E-2; n = 1
# MARK2 = details: read-out: apparent Kd; compound concentrations: 100 nM and 1000 nM (sheet 'Samples'), CATDS: 2.5049968914142899E-2; n = 1
# MARK3 = details: read-out: apparent Kd; compound concentrations: 100 nM and 1000 nM (sheet 'Samples'), CATDS: 2.50648330516796E-2; n = 1
# MARK4 = details: read-out: apparent Kd; compound concentrations: 100 nM and 1000 nM (sheet 'Samples'), CATDS: 2.22913749693762E-2; n = 1
# MTOR = details: read-out: apparent Kd; compound concentrations: 100 nM and 1000 nM (sheet 'Samples'), CATDS: 2.8143895354302499E-2; n = 1
# PAK4 = details: read-out: apparent Kd; compound concentrations: 100 nM and 1000 nM (sheet 'Samples'), CATDS: 7.9705302542388501E-2; n = 1
# PAK6 = details: read-out: apparent Kd; compound concentrations: 100 nM and 1000 nM (sheet 'Samples'), CATDS: 0.106835733020908; n = 1
# PI4KB = details: read-out: apparent Kd; compound concentrations: 100 nM and 1000 nM (sheet 'Samples'), CATDS: 2.3618528560732301E-2; n = 1
# PIK3CA = details: read-out: apparent Kd; compound concentrations: 100 nM and 1000 nM (sheet 'Samples'), CATDS: 5.0539059632895601E-2; n = 1
# PIK3CD = details: read-out: apparent Kd; compound concentrations: 100 nM and 1000 nM (sheet 'Samples'), CATDS: 6.1879573349501601E-2; n = 1
# PIM2 = details: read-out: apparent Kd; compound concentrations: 100 nM and 1000 nM (sheet 'Samples'), CATDS: 1.8579492636517099E-2; n = 1
# PKN1 = details: read-out: apparent Kd; compound concentrations: 100 nM and 1000 nM (sheet 'Samples'), CATDS: 3.3974214988559501E-2; n = 1
# PKN2 = details: read-out: apparent Kd; compound concentrations: 100 nM and 1000 nM (sheet 'Samples'), CATDS: 1.8056964738192099E-2; n = 1
# PKN3 = details: read-out: apparent Kd; compound concentrations: 100 nM and 1000 nM (sheet 'Samples'), CATDS: 6.5050017907180402E-2; n = 1
# PRKACA = details: read-out: apparent Kd; compound concentrations: 100 nM and 1000 nM (sheet 'Samples'), CATDS: 2.14323323603763E-2; n = 1
# PRKACB = details: read-out: apparent Kd; compound concentrations: 100 nM and 1000 nM (sheet 'Samples'), CATDS: 2.3381704422051099E-2; n = 1
# PRKACG = details: read-out: apparent Kd; compound concentrations: 100 nM and 1000 nM (sheet 'Samples'), CATDS: 2.46536070948064E-2; n = 1
# PRKAG1 = details: read-out: apparent Kd; compound concentrations: 100 nM and 1000 nM (sheet 'Samples'), CATDS: 2.0047926729344401E-2; n = 1
# PRKCD = details: read-out: apparent Kd; compound concentrations: 100 nM and 1000 nM (sheet 'Samples'), CATDS: 1.7220600193925E-2; n = 1
# PRKG1 = details: read-out: apparent Kd; compound concentrations: 100 nM and 1000 nM (sheet 'Samples'), CATDS: 2.2056800835646401E-2; n = 1
# PRKX;PRKY = details: read-out: apparent Kd; compound concentrations: 100 nM and 1000 nM (sheet 'Samples'), CATDS: 5.5547171780811498E-2; n = 1
# ROCK2 = details: read-out: apparent Kd; compound concentrations: 100 nM and 1000 nM (sheet 'Samples'), CATDS: 2.36815478984151E-2; n = 1
# RPS6KA4 = details: read-out: apparent Kd; compound concentrations: 100 nM and 1000 nM (sheet 'Samples'), CATDS: 1.94570911667616E-2; n = 1
# RPS6KA5 = details: read-out: apparent Kd; compound concentrations: 100 nM and 1000 nM (sheet 'Samples'), CATDS: 1.9053083137800499E-2; n = 1
# RPS6KB1 = details: read-out: apparent Kd; compound concentrations: 100 nM and 1000 nM (sheet 'Samples'), CATDS: 1.8709076421106301E-2; n = 1
# STK16 = details: read-out: apparent Kd; compound concentrations: 100 nM and 1000 nM (sheet 'Samples'), CATDS: 1.87060817181595E-2; n = 1
# TAOK2 = details: read-out: apparent Kd; compound concentrations: 100 nM and 1000 nM (sheet 'Samples'), CATDS: 1.8592761990064401E-2; n = 1
# TGFBR1 = details: read-out: apparent Kd; compound concentrations: 100 nM and 1000 nM (sheet 'Samples'), CATDS: 1.75354561240674E-2; n = 1
smiles,measurement,setting,value
C[C@@H](Oc1cc(-n2cnc3cc(-c4ccnc(N5CCN(C)CC5)c4)ccc32)sc1C(N)=O)c1ccccc1Cl [GSK641502A],potency estimated from few doses,ACVR2B,732 nM
same,potency estimated from few doses,MAP3K1,603 nM
same,potency estimated from few doses,SLK,1940 nM
same,potency estimated from few doses,STK10,1120 nM
CCn1c(-c2nonc2N)nc2c(C#CC(C)(C)O)ncc(OCC3CCNCC3)c21.O=C(O)C(F)(F)F [GSK554170A],potency estimated from few doses,ADCK1,1500 nM
same,potency estimated from few doses,AKT1,520 nM
same,potency estimated from few doses,AKT2,616 nM
same,potency estimated from few doses,CDC42BPA,1440 nM
same,potency estimated from few doses,CDC42BPB,2430 nM
same,potency estimated from few doses,CDK17,2390 nM
same,potency estimated from few doses,CIT,993 nM
same,potency estimated from few doses,GSK3A,240 nM
same,potency estimated from few doses,GSK3B,295 nM
same,potency estimated from few doses,IKBKE,2320 nM
same,potency estimated from few doses,IRAK3,1310 nM
same,potency estimated from few doses,JAK2,25.1 nM
same,potency estimated from few doses,LATS1,275 nM
same,potency estimated from few doses,MARK2,744 nM
same,potency estimated from few doses,MARK3,743 nM
same,potency estimated from few doses,MARK4,1010 nM
same,potency estimated from few doses,MTOR,564 nM
same,potency estimated from few doses,PAK4,84.6 nM
same,potency estimated from few doses,PAK6,55.1 nM
same,potency estimated from few doses,PI4KB,865 nM
same,potency estimated from few doses,PIK3CA,178 nM
same,potency estimated from few doses,PIK3CD,126 nM
same,potency estimated from few doses,PIM2,1780 nM
same,potency estimated from few doses,PKN1,375 nM
same,potency estimated from few doses,PKN2,1980 nM
same,potency estimated from few doses,PKN3,116 nM
same,potency estimated from few doses,PRKACA,1130 nM
same,potency estimated from few doses,PRKACB,888 nM
same,potency estimated from few doses,PRKACG,775 nM
same,potency estimated from few doses,PRKAG1,1380 nM
same,potency estimated from few doses,PRKCD,2380 nM
same,potency estimated from few doses,PRKG1,1040 nM
same,potency estimated from few doses,PRKX;PRKY,151 nM
same,potency estimated from few doses,ROCK2,859 nM
same,potency estimated from few doses,RPS6KA4,1520 nM
same,potency estimated from few doses,RPS6KA5,1630 nM
same,potency estimated from few doses,RPS6KB1,1740 nM
same,potency estimated from few doses,STK16,1740 nM
same,potency estimated from few doses,TAOK2,1780 nM
same,potency estimated from few doses,TGFBR1,2210 nM
